Values joined by “and” are separate entries in the source; they are usually repeats but may differ in a detail not shown here. Identical values can stand only once. Some compounds were tested as several samples or in several runs, with calls that do not always agree. Active and inactive are the calls of the source. Rule for the calls: active = hit-call score of the fitted dose curve at least 0.9, where 1 is the maximum; inactive = score below 0.9.
Assays:
[1] = read-out: Tissue plasminogen activator (tPA), PLAT (gene 5327); assay: BSK_BE3C_tPA: BioMAP Diversity Plus: BE3C Assay for Tissue plasminogen activator (tPA) Biomarker Activity (AID 2283041); conditions: primary human bronchial epithelial cells; actives raise or lower the signal
Method in brief: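 Bidirectional curve fitting relative to DMSO defined activity, with tPA detected by ELISA in chemically treated human bronchial epithelial primary cells at 24 hours.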

[2] = read-out: Interleukin-8 (IL8), CXCL8 (gene 3576); assay: BSK_CASM3C_IL8: BioMAP Diversity Plus: CASM3C Assay for Interleukin-8 (IL8) Biomarker Activity (AID 2283042); conditions: primary human coronary artery smooth muscle cells; actives raise or lower the signal;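 note: IL-8 protein level quantified by ELISA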
[3] = read-out: Human Leukocyte Antigen - DR isotype (HLADR), HLA-DRA (gene 3122); assay: BSK_CASM3C_HLADR: BioMAP Diversity Plus: CASM3C Assay for Human Leukocyte Antigen - DR isotype (HLADR) Biomarker Activity (AID 2283043); conditions: primary human coronary artery smooth muscle cells; actives raise or lower the signal;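 note: cell-surface HLA-DR protein level quantified by ELISA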
[4] = read-out: Macrophage colony-stimulating factor (MCSF), CSF1 (gene 1435); assay: BSK_CASM3C_MCSF: BioMAP Diversity Plus: CASM3C Assay for Macrophage colony-stimulating factor (MCSF) Biomarker Activity (AID 2283044); conditions: primary human coronary artery smooth muscle cells; actives raise or lower the signal;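 note: M-CSF protein amount quantified by ELISA after 24 h exposure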
[5] = read-out: Low-density lipoprotein receptor (LDLR), LDLR (gene 3949); assay: BSK_CASM3C_LDLR: BioMAP Diversity Plus: CASM3C Assay for Low-density lipoprotein receptor (LDLR) Biomarker Activity (AID 2283045); conditions: primary human coronary artery smooth muscle cells; actives raise or lower the signal;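 note: LDLR protein level on the cell surface quantified by ELISA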
[6] = read-out: Monocyte Chemoattractant Protein-1 (MCP1), CCL2 (gene 6347); assay: BSK_CASM3C_MCP1: BioMAP Diversity Plus: CASM3C Assay for Monocyte Chemoattractant Protein-1 (MCP1) Biomarker Activity (AID 2283046); conditions: primary human coronary artery smooth muscle cells; actives raise or lower the signal;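 note: MCP-1 level quantified by ELISA 24 h after dosing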
[7] = BSK_CASM3C_Proliferation: Cell Proliferation Assessment in the BioMAP Diversity Plus: CASM3C Assay (AID 2283047); conditions: primary human coronary artery smooth muscle cells;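 note: sulforhodamine B total protein stain as relative cell number at 560 nm; sub-confluent cells exposed 48 h before staining; fitted both ways against DMSO so gain or loss of cell number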
[8] = read-out: Monokine induced gamma interferon (MIG), CXCL9 (gene 4283); assay: BSK_CASM3C_MIG: BioMAP Diversity Plus: CASM3C Assay for Monokine induced gamma interferon (MIG) Biomarker Activity (AID 2283048); conditions: primary human coronary artery smooth muscle cells; actives raise or lower the signal;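 note: MIG protein level measured by ELISA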
[9] = read-out: serum amyloid A (SAA), SAA1 (gene 6288); assay: BSK_CASM3C_SAA: BioMAP Diversity Plus: CASM3C Assay for serum amyloid A (SAA) Biomarker Activity (AID 2283049); conditions: primary human coronary artery smooth muscle cells; actives raise or lower the signal;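 note: SAA protein level quantified by ELISA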
[10] = BSK_CASM3C_SRB: Viability Assessment in the BioMAP Diversity Plus: CASM3C Assay (AID 2283050); conditions: primary human coronary artery smooth muscle cells;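 note: total protein by SRB staining as cytotoxicity measure in parallel cultures; cells exposed to compound for 24 h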
[11] = read-out: Thrombomodulin, THBD (gene 7056); assay: BSK_CASM3C_Thrombomodulin: BioMAP Diversity Plus: CASM3C Assay for Thrombomodulin Biomarker Activity (AID 2283051); conditions: primary human coronary artery smooth muscle cells; actives raise or lower the signal;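 note: thrombomodulin protein level measured by ELISA 24 h after dosing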
[12] = read-out: Tissue Factor, F3 (gene 2152); assay: BSK_CASM3C_TissueFactor: BioMAP Diversity Plus: CASM3C Assay for Tissue Factor Biomarker Activity (AID 2283052); conditions: primary human coronary artery smooth muscle cells; actives raise or lower the signal;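 note: cell surface tissue factor protein level read by ELISA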
[13] = read-out: Interferon-gamma inducible Protein 10 (IP10), CXCL10 (gene 3627); assay: BSK_hDFCGF_IP10: BioMAP Diversity Plus: hDFCGF Assay for Interferon-gamma inducible Protein 10 (IP10) Biomarker Activity (AID 2283053); conditions: primary human foreskin fibroblasts; actives raise or lower the signal
Method in brief: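 IP-10 levels, quantified by ELISA, are taken from human foreskin fibroblast cultures 24 h after chemical treatment, with DMSO serving as negative control and baseline for bidirectional analysis.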

[14] = read-out: Urokinase-type plasminogen activator receptor (uPAR), PLAUR (gene 5329); assay: BSK_CASM3C_uPAR: BioMAP Diversity Plus: CASM3C Assay for Urokinase-type plasminogen activator receptor (uPAR) Biomarker Activity (AID 2283054); conditions: primary human coronary artery smooth muscle cells; actives raise or lower the signal;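 note: cell-surface uPAR protein level quantified by ELISA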
[15] = read-out: Vascular cell adhesion molecule 1 (VCAM1), VCAM1 (gene 7412); assay: BSK_CASM3C_VCAM1: BioMAP Diversity Plus: CASM3C Assay for Vascular cell adhesion molecule 1 (VCAM1) Biomarker Activity (AID 2283055); conditions: primary human coronary artery smooth muscle cells; actives raise or lower the signal;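 note: VCAM-1 protein level quantified by ELISA on the cells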
[16] = read-out: Collagen III, COL3A1 (gene 1281); assay: BSK_hDFCGF_CollagenIII: BioMAP Diversity Plus: hDFCGF Assay for Collagen III Biomarker Activity (AID 2283056); conditions: primary human foreskin fibroblasts; actives raise or lower the signal
Method in brief: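 Response relative to DMSO, fitted in both directions, reflects ELISA-measured collagen III in human primary skin fibroblasts 24 h after compound addition.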

[17] = read-out: Epidermal growth factor receptor (EGFR), EGFR (gene 1956); assay: BSK_hDFCGF_EGFR: BioMAP Diversity Plus: hDFCGF Assay for Epidermal growth factor receptor (EGFR) Biomarker Activity (AID 2283057); conditions: primary human foreskin fibroblasts; actives raise or lower the signal
Method in brief: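 Measured by ELISA: EGFR levels on primary human foreskin fibroblasts 24 h after chemical treatment, analysed relative to DMSO with bidirectional fitting.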

[18] = read-out: Interleukin-8 (IL8), CXCL8 (gene 3576); assay: BSK_hDFCGF_IL8: BioMAP Diversity Plus: hDFCGF Assay for Interleukin-8 (IL8) Biomarker Activity (AID 2283058); conditions: primary human foreskin fibroblasts; actives raise or lower the signal
Method in brief: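 Fibroblast monolayers (human foreskin, hDFCGF) received test chemical for 24 h before ELISA detection of IL-8; either increases or decreases relative to DMSO count as activity.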

[19] = BSK_hDFCGF_Proliferation: Cell Proliferation Assessment in the BioMAP Diversity Plus: hDFCGF Assay (AID 2283059); conditions: primary human foreskin fibroblasts;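 note: curves fitted for both rise and fall of signal versus DMSO baseline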
Method in brief: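 Primary human foreskin fibroblasts, sub-confluent; […]; 10% TCA fix, 0.1% SRB stain, A560 total protein. Gain/loss fitted bidirectionally vs DMSO control.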

[20] = read-out: Macrophage colony-stimulating factor (MCSF), CSF1 (gene 1435); assay: BSK_hDFCGF_MCSF: BioMAP Diversity Plus: hDFCGF Assay for Macrophage colony-stimulating factor (MCSF) Biomarker Activity (AID 2283060); conditions: primary human foreskin fibroblasts; actives raise or lower the signal
Method in brief: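 fibroblasts (human foreskin, primary), 24 h post-dose; M-CSF by ELISA; bidirectional fit, DMSO = baseline.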

Measured: AC50

CCCSC(=O)N(CCC)CCC
inactive: [1] | [2] | [3] | [4] | [5] | [6] | [7] | [8] | [9] | [10] | [11] | [12] | [13] | [14] | [15] | [16] | [17] | [18] | [19] | [20]

Cn1cc(-c2ccccc2)c(=O)c(-c2cccc(C(F)(F)F)c2)c1
active: [14] 5.18 µM
inactive: [1] | [2] | [3] | [4] | [5] | [6] | [7] | [8] | [9] | [10] | [11] | [12] | [13] | [15] | [16] | [17] | [18] | [19] | [20]

Cc1ccc([N+](=O)[O-])cc1
inactive: [1] | [2] | [3] | [4] | [5] | [6] | [7] | [8] | [9] | [10] | [11] | [12] | [13] | [14] | [15] | [16] | [17] | [18] | [19] | [20]

Clc1ccccc1Cl
inactive: [1] | [2] | [3] | [4] | [5] | [6] | [7] | [8] | [9] | [10] | [11] | [12] | [13] | [14] | [15] | [16] | [17] | [18] | [19] | [20]

CCNS(=O)(=O)C(F)(F)C(F)(F)C(F)(F)C(F)(F)C(F)(F)C(F)(F)C(F)(F)C(F)(F)F
inactive: [1] | [2] | [3] | [4] | [5] | [6] | [7] | [8] | [9] | [10] | [11] | [12] | [14] | [17] | [18]
active: [1] 13 µM | [2] 17 µM | [3] 8.6 µM | [11] 24.6 µM | [13] 18 µM and 20.9 µM and 19.8 µM | [15] 9.52 µM and 11.7 µM and 5.95 µM | [17] 31.3 µM and 48.5 µM | [18] 55.1 µM and 46.4 µM | [20] 17 µM and 22.2 µM and 28.5 µM

CC(C)(O)c1cnn2c(-c3ccc(F)c(-c4c(F)cccc4C#N)c3)cnc2n1
inactive: [2] | [4] | [5] | [6] | [8] | [9] | [10] | [11] | [12] | [13] | [14] | [15] | [17] | [18] | [19] | [20]
active: [1] 25.3 µM | [3] 32.9 µM | [7] 26.1 µM | [16] 5.96 µM

Cc1cccc(N)c1N
inactive: [1] | [2] | [3] | [5] | [6] | [7] | [8] | [9] | [10] | [12] | [13] | [14] | [16] | [17] | [18] | [19]
active: [4] 3.73 µM | [11] 9.78 µM | [15] 13.8 µM | [20] 0.853 µM

CC(O)CCO (centres undefined)
inactive: [1] | [2] | [3] | [4] | [5] | [6] | [7] | [8] | [9] | [10] | [11] | [12] | [13] | [14] | [15] | [16] | [17] | [18] | [19] | [20]

Clc1ccc(C(c2ccc(Cl)cc2)C(Cl)Cl)cc1
inactive: [1] | [2] | [8] | [9] | [10] | [15] | [17]
active: [3] 25.2 µM | [4] 15.2 µM | [5] 5.11 µM | [6] 32.1 µM | [7] 32.1 µM | [11] 24.1 µM | [12] 26.4 µM | [13] 9.7 µM | [14] 36.7 µM | [16] 5.06 µM | [18] 12.2 µM | [19] 11.9 µM | [20] 7.94 µM

O=[N+]([O-])C(Br)(CO)CO
inactive: [1] | [4] | [5] | [12] | [14]
active: [2] 34.3 µM | [3] 29.5 µM | [6] 28.1 µM | [7] 24.7 µM | [8] 32.7 µM | [9] 30.3 µM | [10] 32.7 µM | [11] 24.7 µM | [13] 28.5 µM | [15] 28.1 µM | [16] 36.7 µM | [17] 36.4 µM | [18] 37.2 µM | [19] 2.66 µM | [20] 26.6 µM

O=[N+]([O-])c1ccc(Oc2ccc(Cl)cc2Cl)cc1
active: [13] 20 µM | [16] 12.1 µM | [19] 20 µM | [20] 13.1 µM
inactive: [1] | [2] | [3] | [4] | [5] | [6] | [7] | [8] | [9] | [10] | [11] | [12] | [14] | [15] | [17] | [18]

CCOc1cccc(C2(N3CCN(c4ccccc4)CC3)CCC(C)CC2)c1 (centres undefined)
inactive: [1] | [2] | [3] | [4] | [5] | [6] | [7] | [8] | [9] | [10] | [11] | [12] | [13] | [14] | [15] | [16] | [17] | [18] | [19] | [20]
